Assay results: PubChem BioAssay (NCATS)
Results filed as inconclusive are left out. Where a call stands in place of a potency, no number is given. Activity calls are given as the source filed them. Calls follow the shape of the dose curve; as a rule, active = well fitted inhibition curve with a large enough effect; inconclusive = small, poorly fitted or top-dose-only effect; inactive = flat fitted curve, though single readings scatter.

Test system: Zika virus NS2B-NS3 protease
Test: Primary screen GU AMC qHTS for Zika virus inhibitors (AID 1347154); also: nearly all actives have a fitted effect of over 70% in size
Conditions: Zika NS2B-NS3 unlinked protease, AMC fluorogenic substrate; series mostly up to 54.1 µM
Outline: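 Unlinked Zika NS2B hydrophilic domain–NS3 protease complex at 25 nM in 10 mM Tris-HCl pH 8.0, 0.01% Tween 20, with an AMC peptide substrate. Fluorescence change (340/450 nm) over 15 min at room temperature, normalized to controls, fitted to 4-parameter Hill.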
Potency is read from the fitted curve at half-maximal effect.

| Structure (SMILES) | Potency |
| --- | --- |
| C[C@]12CC[C@@H]3[C@@H](CCC4=CC(=O)CC[C@@H]43)[C@@H]1CC[C@@H]2OC(=O)CCc1ccccc1 | inactive |
| O=C(O)C(Cl)Cl | inactive |
| Oc1ccc2c3c1O[C@H]1[C@@H](O)C=C[C@H]4[C@@H](C2)NCC[C@@]341 | inactive |
| CCOCCOC(C)=O | inactive |
| CC(N[C@H]1C[C@H]1c1ccccc1)c1ccc2c(c1)OCCO2 (stereo partly drawn) | inactive |
| c1cc2ccc3cccc4ccc(c1)c2c34 | 17.3 µM (active) |
| CC(C)NCC(O)c1ccc([N+](=O)[O-])cc1 (stereo not drawn) | inactive |
| CCO/N=C(\CC)C1=C(O)CC(c2c(C)cc(C)cc2C)CC1=O (stereo not drawn) | inactive |
| CCCCC(CC)COC(=O)c1ccccc1C(=O)OCC(CC)CCCC (stereo not drawn) | inactive |
| COc1cccc2c1[C@]13CCN(CC4CC4)[C@H](C2)[C@]1(OC)CCC(=O)C3 | inactive |
| CCOC(=O)c1cncn1[C@H](C)c1ccccc1 | inactive |
| N=c1c2c(-c3ccccc3)c(-c3ccccc3)n(Cc3ccccc3)c2ncn1C1CCC(O)CC1 (stereo not drawn) | inactive |
| CC(C)Oc1cccc(NC(=O)c2ccccc2C(F)(F)F)c1 | inactive |
| C=C[C@@H]1CN2CCC1C[C@@H]2[C@@H](O)c1ccnc2ccccc12 (stereo partly drawn) | inactive |
| CCCCOC(=O)c1ccccc1C(=O)OCc1ccccc1 | inactive |
| CC(C)(C)NC[C@H](O)c1ccc(O)cc1Cl | inactive |
| CCN1C[C@]2(OC(=O)c3ccccc3NC(C)=O)CC[C@H](OC)[C@@]34[C@H]5CC6[C@@H](OC)C[C@](O)(C(C[C@@H]23)[C@@H]14)[C@@]5(O)[C@@H]6OC | inactive |
| CC1(C)CC/C(=C/c2ccc(Cl)cc2)C1(O)Cn1cncn1 (stereo not drawn) | inactive |
| C=C1C[C@H]2[C@H]3CCC(=O)[C@@]3(C)CC[C@@H]2[C@@]2(C)C=CC(=O)C=C12 | inactive |

| Structure (SMILES) | Potency |
| --- | --- |
| CC(C)(C)[C@]1(O)C[C@@H]2OC(=O)C[C@@]23C(=O)O[C@@H]2OC(=O)[C@H](O)C213 (stereo partly drawn) | inactive |
| CCCC[N+]1(C)[C@H]2CC(OC(=O)[C@H](CO)c3ccccc3)C[C@H]1[C@H]1O[C@H]12 (stereo partly drawn) | inactive |
| O=[N+]([O-])c1ccc([As](=O)(O)O)cc1 | inactive |
| CO/C=C(/C(=O)OC)c1ccccc1Oc1cc(Oc2ccccc2C#N)ncn1 | inactive |
| O=[N+]([O-])c1cc([N+](=O)[O-])c2ccccc2c1 | inactive |
| CC(O)CN1CCN(CC(=O)[O-])CCN(CC(=O)[O-])CCN(CC(=O)[O-])CC1.[Gd+3] (stereo not drawn) | inactive |
| CC(O)=C(C#N)C(=O)Nc1cc(Br)ccc1Br | inactive |
| ClC1=C(Cl)[C@]2(Cl)[C@@H]3[C@@H]4C[C@@H]([C@H]5O[C@@H]45)[C@@H]3[C@@]1(Cl)C2(Cl)Cl | inactive |
| CC1(N2CCC(n3c([C@@H]4CCCNC4)nc4ccccc43)CC2)CCCCCCC1 | inactive |
| CSCC[C@@H](NC(=O)[C@@H](Cc1ccccc1)NC(=O)CNC(=O)CNC(=O)[C@@H](N)Cc1ccc(O)cc1)C(=O)O | inactive |
| COc1ccc2c(c1)[C@]13CCCCC1C(C2)N(C)CC3 (stereo partly drawn) | inactive |
| c1cc2c(cc1[C@H]1OC[C@H]3[C@H]1CO[C@H]3c1ccc3c(c1)OCO3)OCO2 | inactive |
| COc1nn(CSP(=S)(OC)OC)c(=O)s1 | inactive |
| Cc1ccc(Cl)c(O)c1 | inactive |
| CC(C)(O)C(=O)Nc1ccc([N+](=O)[O-])c(C(F)(F)F)c1 | inactive |
| COc1ccc(CC2NCCc3cc(OC)c(OC)cc32)cc1OC (stereo not drawn) | inactive |
| Nc1ccc([N+](=O)[O-])cc1 | inactive |
| O=c1cccc2n1CC1CNC[C@H]2C1 | inactive |
| C[C@]12CC[C@H](O)CC1=CC[C@H]1[C@H]3CCC(=O)[C@@]3(C)CC[C@@H]12 | inactive |
